Only some compounds are listed: those with a hit (about 2.7% of all), similar ones and a draw of the others.
12-LOX inh: blocks human arachidonate 12S-lipoxygenase. P18054. purified 12hLO, xylenol orange hydroperoxide absorbance. Potency, µM (series often up to 108 µM), for inactives: top-dose activity change, negative = inhibition, hits mostly inhibitors. 580,000 tested, 1.1% active; note: % is set by controls: 0 for no effect and ±100 for the full control effect
Target sequence (P18054 whole entry, looked up): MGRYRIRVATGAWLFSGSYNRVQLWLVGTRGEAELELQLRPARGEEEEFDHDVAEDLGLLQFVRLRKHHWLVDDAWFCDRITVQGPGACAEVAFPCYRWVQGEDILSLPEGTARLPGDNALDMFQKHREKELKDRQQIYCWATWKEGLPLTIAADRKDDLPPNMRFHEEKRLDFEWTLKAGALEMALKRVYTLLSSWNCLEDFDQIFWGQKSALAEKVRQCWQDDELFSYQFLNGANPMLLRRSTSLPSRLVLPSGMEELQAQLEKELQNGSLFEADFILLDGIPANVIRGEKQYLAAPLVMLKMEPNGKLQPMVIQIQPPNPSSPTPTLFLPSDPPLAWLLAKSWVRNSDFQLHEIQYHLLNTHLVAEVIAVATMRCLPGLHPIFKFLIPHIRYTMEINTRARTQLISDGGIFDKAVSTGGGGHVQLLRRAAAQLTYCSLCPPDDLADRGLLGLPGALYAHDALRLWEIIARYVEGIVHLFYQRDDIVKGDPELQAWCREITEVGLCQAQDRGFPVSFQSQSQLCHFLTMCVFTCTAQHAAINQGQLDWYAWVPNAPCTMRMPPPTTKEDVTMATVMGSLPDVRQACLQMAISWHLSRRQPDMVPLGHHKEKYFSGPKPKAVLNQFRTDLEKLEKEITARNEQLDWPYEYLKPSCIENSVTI
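Hydroperoxide product was detected by ferrous iron/xylenol orange as the 573 to 405 nm absorbance ratio. Arachidonic acid at 40 uM (final) was turned over for 30 min at room temperature by 150 nM human 12hLO, pH 7.0 Hepes buffer, after 15 min compound preincubation.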
ATXN2 expr inh: reduces ATXN2 reporter expression in HEK-293 cells. 360,000 tested, 0.72% active. Potency, µM (doses to about 57 µM), without a hit: at the top dose activity change, negative = inhibition, usual class: inhibitors. AID 1745845. HEK-293 ATXN2-luciferase reporter, luminescence, 24 h; note: % is set by controls: 0 for no effect and ±100 for the full control effect; nearly all actives have a fitted effect of over 55% in size
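qHTS (up to 57 uM final) was run with 24 h compound exposure of reporter cells at 37 °C. Each well was multiplexed: SteadyGlo luminescence measured ATXN2-luciferase expression after a fluorogenic Gly-Phe-AFC viability readout (25 uM final).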
HepG2 viability: kills HepG2 cells in TGF-b inhibitor counter-screen; AID 588856; 410,000 tested, 0.76% active; Potency, µM (top dose mostly 46.1 µM), without a hit: at the highest dose activity change, negative = cytotoxicity, usual class: cytotoxic; HepG2 CAGA-GFP viability, ATP luminescence, 18 h
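HepG2 CAGA-GFP cells (1000/well, DMEM with 1% FBS) received compound, then TGF-beta at 500 pg/mL final, and were incubated 18 hours at 37 degrees C. Viability was read by CellTiter-Glo luminescence. Media-only wells were set as complete cell-killing and DMSO as no toxicity.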
ATXN viability: reduces viability in counter-screen for ATXN expression inhibitors; S2 cells (HEK-293 line with an ATXN2-luciferase reporter) viability, CellTiter-Fluor protease fluorescence, 24 h; Potency, µM (highest dose often 56.7 µM), usual class: cytotoxic; 400,000 tested, 0.49% active; note: nearly all actives have a fitted effect of over 40% in size
TGFb inhibitor: TGF-b pathway inhibition. 410,000 tested, 1.2% active. HepG2 CAGA-GFP TGF-b/SMAD3 reporter, GFP fluorescence, 18 h; TGF-beta stimulated, 500 pg/mL final. Potency, µM (series often up to 46.1 µM), for inactives: at the highest dose activity, negative = inhibition, actives largely listed as inhibitors; note: % is set by controls: 0 for no effect and ±100 for the full control effect; nearly all actives have a fitted effect of over 65% in size
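TGF-beta reporter screen: HEPG2 CAGA-GFP, 1% FBS, 500 pg/mL TGF-beta final, 18 h; per-cell GFP summed per well; curves fitted and categorized by class.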
* marks the source's active call; other numbers are inactive results; ! = a repeat was not active; [ ] = dose if it differs, or a comment. Calls come from the whole dose curve; as a rule, active = well fitted curve in the direction sought with a large enough effect; inconclusive = small, poorly fitted or top-dose-only effect, or another doubt; inactive = no such curve, though single readings can be large; an effect the other way counts as inactive or inconclusive. Potency is the fitted concentration of half-maximal effect.

For CCOc1ccc(-c2nc(CNC(=O)NC3CCCC3)c(C)o2)cc1 the results were 12-LOX inh 6.0%.
For CC(=O)Nc1nc(COc2ccccc2)cs1 the results were 12-LOX inh -15.3%, ATXN2 expr inh 23.0%, HepG2 viability -68.6%, ATXN viability inactive and TGFb inhibitor inconclusive.
Cc1ccc(C(=O)Nc2ccc(O)c(-c3nc4ccccc4o3)c2)cc1C was read as 12-LOX inh 2.8%.
Screening COc1ccc(NC(=S)Nc2ccccn2)cc1 returned 12-LOX inh 0.0%, ATXN2 expr inh 20.7%, HepG2 viability 14.8%, ATXN viability inactive and TGFb inhibitor -14.9%.
Screening CC(C)c1ccc(NC(=S)NC2CCSc3ccccc32)cc1 (stereo not given) returned 12-LOX inh 35.5µM*.
CN(C)c1nc(C=C(C#N)C#N)c(Cl)n1-c1ccc(F)cc1 was read as 12-LOX inh inconclusive, ATXN2 expr inh inconclusive, HepG2 viability 8.91µM*, ATXN viability 22.4µM* and TGFb inhibitor 5.01µM*.
For C(=C\c1ccccc1)/CN1CCN(C(c2ccccc2)c2nnnn2-c2ccc3c(c2)OCCO3)CC1 (stereo not given) the results were 12-LOX inh inconclusive, ATXN2 expr inh -27.2%, HepG2 viability -24.3%, ATXN viability inconclusive and TGFb inhibitor inconclusive.
O=C1NC2(CCN(C(=O)c3ccc4c(c3)OCO4)CC2)COc2ccccc21 was read as 12-LOX inh 48.1%.
`COc1cc([C@H]2OC[C@H]3[C@@H]2CO[C@H]3c2ccc(O)c(OC)c2)ccc1O` gave 12-LOX inh -0.8%, ATXN2 expr inh 7.5%, HepG2 viability -1.3%, ATXN viability inactive and TGFb inhibitor -0.4%.
CC1=C(C(=O)N(C(C)C)C(C)C)CC(CC(=O)NCc2cccs2)C(=O)N1Cc1ccc(C(C)(C)C)cc1 (stereo not given) was read as 12-LOX inh -0.7%, ATXN2 expr inh inconclusive, HepG2 viability 15.8µM*, ATXN viability inconclusive and TGFb inhibitor inconclusive.
Screening Cc1nc(-c2ccc(C)c(S(=O)(=O)N3CCCCC3)c2)cs1 returned 12-LOX inh -3.9%.
For S=C(NCc1ccccc1)NNc1nc2ccccc2[nH]1 the results were 12-LOX inh 31.6µM*, ATXN2 expr inh 9.7%, HepG2 viability -17.2%, ATXN viability inactive and TGFb inhibitor -23.6%.
FC(F)(F)c1cc(C(F)(F)F)c2ccc(N3CCN(c4ccc(Cl)cc4)CC3)nc2n1 was read as 12-LOX inh -9.7%, HepG2 viability -16.7% and TGFb inhibitor -4.3%.
Cc1ccc(NC(=O)c2cc(-c3ccc(C)o3)nc3ccccc23)cc1 was read as 12-LOX inh 4.47µM*, ATXN2 expr inh -7.5%, HepG2 viability -47.7%, ATXN viability inactive and TGFb inhibitor inconclusive.
`CCOC(=O)C1(Cc2cccc(OC)c2)CCCN(C(=O)CCN2CCCCO2)C1` (stereo not given) gave 12-LOX inh 69.1%.
CC(=O)/C(=C/c1ccccc1)C(=O)Nc1ccccc1C was read as 12-LOX inh 6.2%, HepG2 viability -47.9%, ATXN viability inconclusive and TGFb inhibitor 12.6µM*.
Cc1ccc(Cl)cc1NC(=S)NCCCSC1CCCCC1 was read as 12-LOX inh 35.5µM*, ATXN2 expr inh -10.2%, HepG2 viability -44.9%, ATXN viability inactive and TGFb inhibitor 11.2µM*.
For Cc1cc(C(C)(C)C)cc(C)c1S(=O)(=O)N1CC(=O)Nc2ccccc21 the results were 12-LOX inh inconclusive, ATXN2 expr inh -17.3%, HepG2 viability 12.6µM*, ATXN viability inactive and TGFb inhibitor inconclusive.
For CNc1ccc(Br)cc(C(=O)/C=C/c2ccc3c(c2)OCO3)c1=O the results were 12-LOX inh inconclusive, ATXN2 expr inh inconclusive, HepG2 viability -1.3%, ATXN viability inactive and TGFb inhibitor inconclusive.
For Cn1c(=O)c2c(O)c([N+](=O)[O-])c(=O)n(C)c2n(C)c1=O the results were 12-LOX inh inconclusive, ATXN2 expr inh -2.7%, HepG2 viability 11.2µM*, ATXN viability inactive and TGFb inhibitor -2.4%.
CN1CCN(c2ccccc2NC(=O)c2ccc([N+](=O)[O-])o2)CC1 was read as ATXN2 expr inh inconclusive, HepG2 viability 2.51µM*, ATXN viability inconclusive and TGFb inhibitor inconclusive.
Screening CCc1ccc(C2c3c(-c4ccccc4O)n[nH]c3C(=O)N2Cc2ccncc2)cc1 (stereo not given) returned 12-LOX inh -19.1%, ATXN2 expr inh -19.1%, HepG2 viability -43.4%, ATXN viability 25.1µM* and TGFb inhibitor inconclusive.
For O=[N+]([O-])c1ccc(/C=N/N=C(c2ccccc2)c2ccccc2)cc1 the results were 12-LOX inh -0.9%.
For Cc1ccccc1CCNC(=O)c1ccc2c(c1)c(C)c(C)n2Cc1ccccc1 the results were 12-LOX inh -11.0%, HepG2 viability -35.7% and TGFb inhibitor 0.0%.
`Cc1cc(C)c2[nH]c(=S)cc(C)c2c1` gave 12-LOX inh 6.31µM*!, ATXN2 expr inh -5.4%, HepG2 viability -27.0%, ATXN viability inactive and TGFb inhibitor 3.0%.
Screening O=C1NC(=S)SC1=Cc1ccc(Cl)cc1 returned 12-LOX inh 22.4µM*, ATXN2 expr inh -30.0%, HepG2 viability -30.0%, ATXN viability inconclusive and TGFb inhibitor inconclusive.
Screening N#CCN(C(=O)c1ccccc1)C1CC1 returned 12-LOX inh 56.3%.
Screening Cc1cc(NC(=O)C(C)Sc2nccn2-c2cccc(F)c2)no1 (stereo not given) returned 12-LOX inh -0.8%.
`CC(=O)C1=C(O)C(=Cc2ccccc2)OC1=O` gave 12-LOX inh 14.1µM*, HepG2 viability 0.5%, ATXN viability inactive and TGFb inhibitor 7.0%.
`Cc1cc(Cl)c(S(=O)(=O)N2CCCCCC2)cc1OCC(=O)NC1CCCCC1` gave 12-LOX inh -3.5%, HepG2 viability 12.3% and TGFb inhibitor -19.9%.
Screening CC1CCN(c2ccc(NC(=O)c3cccnc3Cl)cc2)CC1 returned 12-LOX inh -17.6%, HepG2 viability -19.1%, ATXN viability inactive and TGFb inhibitor -13.7%.
COc1cccc(/C=C/C2=CC(C)(C)NC(=S)N2)c1 was read as 12-LOX inh inconclusive, ATXN2 expr inh 3.8%, HepG2 viability 12.6µM*, ATXN viability inactive and TGFb inhibitor -13.8%.
For O=C(/C=C/c1ccc(Cl)cc1Cl)c1cc(Cl)ccc1O the results were 12-LOX inh -68.9%.
For CCCCN1C(=O)C(O)(CC(=O)c2cc(C(C)C)ccc2C)c2ccccc21 (stereo not given) the results were 12-LOX inh 7.2%.
`Oc1ccccc1C=NNC(=S)Nc1ccc(F)cc1` gave 12-LOX inh inconclusive, ATXN2 expr inh inconclusive, HepG2 viability -1.8%, ATXN viability inactive and TGFb inhibitor 0.0%.
COc1ccccc1CNS(=O)(=O)c1ccc(-c2cnc(C3CC3)o2)cc1 was read as 12-LOX inh 36.0%, ATXN2 expr inh -30.1%, HepG2 viability 28.7%, ATXN viability inconclusive and TGFb inhibitor 11.2µM*.
Screening CC(C)CC(c1nnnn1C(C)(C)C)N1CCN(Cc2ccccc2)CC1 (stereo not given) returned 12-LOX inh 10µM*, ATXN2 expr inh 5.2%, HepG2 viability -8.1%, ATXN viability inactive and TGFb inhibitor -7.0%.

From PubChem
